Results as given in the OligoGym collection.

What was measured:
Assay in all cases: pooled miR-30 sensor sort-seq; sequence = guide strand
Conditions in all cases: shRNA
DUSP5 = target: DUSP5
DUSP3 = target: DUSP3
EAPP = target: EAPP
EDF1 = target: EDF1
EDDM3B = target: EDDM3B
EFCAB6 = target: EFCAB6
ECH1 = target: ECH1
EEF1B2 = target: EEF1B2
EHD3 = target: EHD3
Further: reference of the scale not given here.

Sequence: TAGTGTAGGTGGGTCGCGCAGG
- sensor-assay potency score (higher = more potent) (DUSP5): -0.939

Sequence: TAGAAAGTCTCATATCCCCCTT
- sensor-assay potency score (higher = more potent) (DUSP5): -0.306

Sequence: TAGGCGATAACTAGCGTTGGGG
- sensor-assay potency score (higher = more potent) (DUSP3): -0.821

Sequence: TTCAAAGTAAGCGCTGAGGTTG
- sensor-assay potency score (higher = more potent) (DUSP3): -0.662

Sequence: TCTGTCATTGAGCTGGCAGAGC
- sensor-assay potency score (higher = more potent) (DUSP3): -1.17

Sequence: TTGACGTGCATGAAGGACCTGC
- sensor-assay potency score (higher = more potent) (DUSP3): 0.645

Sequence: TTCTGCCGCATCATGAGGTAGG
- sensor-assay potency score (higher = more potent) (DUSP3): -0.351

Sequence: TAGCGCGCCGACACCGCGCCGC
- sensor-assay potency score (higher = more potent) (DUSP5): -0.777

Sequence: TCTCACTCTCAATCTTCTCTTG
- sensor-assay potency score (higher = more potent) (DUSP5): -0.536

Sequence: ATTCCGAGTAGAAAGTCTCATA
- sensor-assay potency score (higher = more potent) (DUSP5): -1.1

Sequence: TAGTTTCTGCAGCTTGGGGATG
- sensor-assay potency score (higher = more potent) (DUSP3): -1.37

Sequence: TATATCTTAGAACCTCCTCTTT
- sensor-assay potency score (higher = more potent) (EAPP): -0.803

Sequence: TTCCACATCTGTCTCTGCCTTC
- sensor-assay potency score (higher = more potent) (EAPP): 0.205

Sequence: TTGGCGAGGAACTCGCACTTGG
- sensor-assay potency score (higher = more potent) (DUSP5): -0.725

Sequence: TTCATAAGGTAAGCCATGCAGA
- sensor-assay potency score (higher = more potent) (DUSP5): -0.386

Sequence: TTGAGTGGGTAGGCACCGGTGC
- sensor-assay potency score (higher = more potent) (DUSP5): -0.999

Sequence: TTCTGCTGAGCTCTGAGACTGT
- sensor-assay potency score (higher = more potent) (DUSP5): -0.115

Sequence: ATGCATGGTAGGCACTTCCAAG
- sensor-assay potency score (higher = more potent) (DUSP5): -1.82

Sequence: TCTTGGTAATAGAATGTTGTTT
- sensor-assay potency score (higher = more potent) (EDF1): -1.13

Sequence: TTTGACAGCAGGAATGGGCTGG
- sensor-assay potency score (higher = more potent) (EDF1): 0.46

Sequence: AATAGAATGTTGTTTGTTCTGG
- sensor-assay potency score (higher = more potent) (EDF1): -0.0468

Sequence: TTGGACTTAAGTAGTGCTGTTT
- sensor-assay potency score (higher = more potent) (EDDM3B): -0.357

Sequence: TTGCTCTGTACAAGCAGTGTGC
- sensor-assay potency score (higher = more potent) (EDDM3B): -0.53

Sequence: TTCACTTAACAGCTGATCCTTT
- sensor-assay potency score (higher = more potent) (EFCAB6): 0.362

Sequence: TTGCTCTGCCGACCTTGCTGGA
- sensor-assay potency score (higher = more potent) (EDF1): -1.14

Sequence: TATGCTATCAACATACCCGTCC
- sensor-assay potency score (higher = more potent) (EDDM3B): 0.462

Sequence: TACAGCAGGTTGACCTTGGTGC
- sensor-assay potency score (higher = more potent) (ECH1): 0.173

Sequence: TTGAATGCTTCTGACGCACTCC
- sensor-assay potency score (higher = more potent) (EEF1B2): 0.113

Sequence: ATCTTTAGGTCTTCTATGCTAT
- sensor-assay potency score (higher = more potent) (EDDM3B): -0.978

Sequence: TAGTTTGTAACAGAAATCCTTA
- sensor-assay potency score (higher = more potent) (EFCAB6): -0.465

Sequence: TAAATGTTCACTTAACAGCTGA
- sensor-assay potency score (higher = more potent) (EFCAB6): -0.275

Sequence: TAGAAAGCACTGAATACTCTAC
- sensor-assay potency score (higher = more potent) (EDDM3B): -0.181

Sequence: TTGGAGCCTGTCAGTCGCCGGG
- sensor-assay potency score (higher = more potent) (ECH1): -1.13

Sequence: TCTTGCTGGAAATCTCGGCCGC
- sensor-assay potency score (higher = more potent) (ECH1): -0.461

Sequence: TATCTGTTCCAACTTTATCATC
- sensor-assay potency score (higher = more potent) (EEF1B2): -1.68

Sequence: TTTGAGAGGATTCTGGACCCAT
- sensor-assay potency score (higher = more potent) (EDDM3B): 0.578

Sequence: TAAACTGGGAAACTGGGTCAGA
- sensor-assay potency score (higher = more potent) (ECH1): -0.506

Sequence: TGTTCTTGGTAATAGAATGTTG
- sensor-assay potency score (higher = more potent) (EDF1): -1.17

Sequence: TCTTGTTGAAGCACTCTACCAT
- sensor-assay potency score (higher = more potent) (ECH1): 0.331

Sequence: TCATAGTCCGCGATCACCTGTG
- sensor-assay potency score (higher = more potent) (EDF1): 0.11

Sequence: TGAACATTTTTCCTGCACCAGA
- sensor-assay potency score (higher = more potent) (ECH1): -1.08

Sequence: TAAGAGAACATCCACATTCTTC
- sensor-assay potency score (higher = more potent) (EFCAB6): -0.398

Sequence: TTTGTCTGGGAACACCCGGCTG
- sensor-assay potency score (higher = more potent) (ECH1): -1.1

Sequence: TTGAAGGTCTCCTGGTATCGAG
- sensor-assay potency score (higher = more potent) (ECH1): -0.974

Sequence: ATTTCTTGGAAGTCTCCACATC
- sensor-assay potency score (higher = more potent) (EDF1): -1.38

Sequence: TCGTCAGCCATCATCTTGCGGG
- sensor-assay potency score (higher = more potent) (ECH1): -0.729

Sequence: TCTTTGTCTGGGAACACCCGGC
- sensor-assay potency score (higher = more potent) (ECH1): -0.283

Sequence: TTGACCAGGCTCTGGTTCCCGA
- sensor-assay potency score (higher = more potent) (ECH1): -0.944

Sequence: TTTCGTGGCCAGGTCCTTCTGC
- sensor-assay potency score (higher = more potent) (EDF1): -0.179

Sequence: TTGTCTGGGAACACCCGGCTGA
- sensor-assay potency score (higher = more potent) (ECH1): 0.142

Sequence: TGCAGCTCCTCTGTCTCCCGGT
- sensor-assay potency score (higher = more potent) (EDF1): -0.285

Sequence: TTTCCAATGTCCTTTCCCCGGA
- sensor-assay potency score (higher = more potent) (EDF1): -0.772

Sequence: TTTCGGAAGCGATCCATCCAGT
- sensor-assay potency score (higher = more potent) (EDDM3B): -0.761

Sequence: TTGCGCAGCACCGTCACCGTGT
- sensor-assay potency score (higher = more potent) (EDF1): -0.348

Sequence: TCAATGTAGTTGAAGCTCCTGC
- sensor-assay potency score (higher = more potent) (EDDM3B): 0.357

Sequence: ATATGCTCGATTTTGTACCATG
- sensor-assay potency score (higher = more potent) (EDDM3B): -1.24

Sequence: TTCTCATTGATTTTCGTGGCCA
- sensor-assay potency score (higher = more potent) (EDF1): -0.538

Sequence: TTGTTCATGGCATTCCTCTTGT
- sensor-assay potency score (higher = more potent) (ECH1): 0.382

Sequence: TTGTCCTTCCCGAACACCGAGG
- sensor-assay potency score (higher = more potent) (EHD3): -1.14

Sequence: TTTGTGGGCATCGAAGAGCAGA
- sensor-assay potency score (higher = more potent) (EHD3): -1.26
